From PubChem BioAssay AID2023 (NMMLSC, 2009)
“And” between values parts separate entries of the source, which are not always exact repeats. Identical values can stand only once. The whole screen tested about 320,000 compounds, of which about 1,100 (0.34%) were called active.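 Rule for the calls: active = GFP response vs DMSO above a set limit, about the screen mean plus 3 SD (cut at about 150% in these data); inconclusive = under 70 cell events counted for the yeast strain; inactive = the rest.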 The entries come from a sample that favours actives as a whole. The source holds several records for some structures; these can differ, active in one and inactive in another.

Assay: modulators of LAP4-GFP expression in yeast, primary screen, S. cerevisiae, multiplex flow cytometry, MLPCN library (AID 2023)
Conditions: 3 h, at 10 µM, stronger effect = higher value, median GFP as percent of DMSO wells

| Structure (SMILES) | GFP response vs DMSO |
| --- | --- |
| Cc1cc(O)c(Sc2ccccc2)c(=O)o1 | 109% (inactive) |
| COc1cccc(C(=O)Nc2nc3ccc(S(C)(=O)=O)cc3s2)c1 | 103% (inactive) |
| O=[N+]([O-])c1ccc(F)cc1Oc1nc(-c2cccnc2)nc2ccccc12 | 100% (inactive) |
| CCc1ccc2c(c1)C1(NN=C(c3ccccc3)S1)C(=O)N2 (stereo unspecified) | 169% (active) |
| CCn1c(SCC(=O)Nc2ccc(OC)c(OC)c2)nnc1-c1c[nH]c2ccccc12 | 98.2% (inactive) |
| Cc1ccc(C(CNC(=O)Nc2ccccc2)N2CCN(C)CC2)cc1 (stereo unspecified) | 102% (inactive) |
| O=C(Nc1ccc(Cl)cc1)c1cccc(OC(=S)N2CCOCC2)c1 | 65.6% (inactive) |
| CNS(=O)(=O)c1cccc(C(=O)OCCCC(=O)c2ccccc2)c1 | 100% (inactive) |
| COc1ccccc1CNC(=O)CN1CCC(n2cnc3cc(F)ccc32)CC1 | 97.5% (inactive) |
| O=C(CN1C(=O)NC2(CCCC2)C1=O)NCC1CCCO1 (stereo unspecified) | 104% (inactive) |
| CC(C)c1ccc(NC(=O)C2CCCN(S(=O)(=O)c3cccnc3)C2)cc1 (stereo unspecified) | 94.4% (inactive) |
| CCCn1nc(C(=O)Nc2ccc3nc(C)sc3c2)c2ccccc2c1=O | 102% (inactive) |
| CC12CN3CCN(CC(C3)/C1=N\NC(=O)c1ccccc1N)C2 | 102% (inactive) |
| CN1CCCc2cc(C#N)c(=O)[nH]c21 | 105% (inactive) |
| O=C(O[C@@H]1[C@H](Cc2ccccc2)NS(=O)(=O)[C@H]2C[C@@H]3C=C[C@]12O3)c1ccccc1Br | 97.1% (inactive) |
| CC(=O)Nc1ccc(Nc2nc3c(S(=O)(=O)c4ccc(C)c(C)c4)nnn3c3ccccc23)cc1 | 89.9% (inactive) |
| Cc1cccc(NC(=O)c2ccc([N+](=O)[O-])o2)c1 | 151% (active) |
| O=C(Nc1nnc(-c2ccccc2)o1)c1cc(-c2cccs2)nc2ccccc12 | 112% (inactive) |
| CN(c1ccccc1)c1ccc(/C=c2\s/c(=C(/C#N)C(=O)C(C)(C)C)n(Cc3ccco3)c2=O)cc1 | 377% (active) |
| C#CCOCCOCCOCCNc1nc(N2CCN(C(=O)CCCCCCCCCCNC(=O)Cn3cc(CCCCCN)nn3)CC2)nc(N2CCN(C(=O)CCCCCCCCCCNC(=O)[C@H](CO)n3cc(CCCSC)nn3)CC2)n1 | 118% (inactive) |
| COc1cccc(NC(=O)C2CCCN(c3ncnc4c3nc3n4CCCCC3)C2)c1 (stereo unspecified) | 94.5% (inactive) |
| CN/C(=C\[N+](=O)[O-])NCCSCc1csc(CN(C)C)n1 | 95.9% (inactive) |
| Cc1cccc(NC(=S)N2CCCC(c3nc4ccccc4[nH]3)C2)c1 (stereo unspecified) | 93.9% (inactive) |
| CCOC(=O)/C=c1\s/c(=C\c2ccc(C#N)cc2)c(=O)n1CC(=O)Nc1cccc(C)c1C | 96.9% (inactive) |

| Structure (SMILES) | GFP response vs DMSO |
| --- | --- |
| Nc1c(C(=O)c2cccs2)sc2nsc(SCCN3CCCCC3)c12 | 203% (active) |
| C=CCOc1ccc(Cl)cc1CNCCCN1CCOCC1 | 91.3% (inactive) |
| CC(=O)Nc1ccc(NC(=O)COC(=O)C2CCC(C(C)(C)C)CC2)cc1 (stereo unspecified) | 107% (inactive) |
| O=C(COC(=O)c1cccnc1Cl)NC12CC3CC(CC(C3)C1)C2 | 104% (inactive) |
| COC(=O)Nc1ccc(S(=O)(=O)N2CCN(CCN3C(=O)C4C5C=CC(C5)C4C3=O)CC2)cc1 (stereo unspecified) | 95.9% (inactive) |
| COc1ccc(C(=O)NC(=S)NNC(=O)CCc2ccccc2)cc1 | 195% (active) |
| NS(=O)(=O)c1ccc(CCNC(=O)CCCn2c(SCC(=O)N3CCCC3)nc3ccsc3c2=O)cc1 | 101% (inactive) |
| COc1ccccc1N(CCOc1ccccc1)S(=O)(=O)c1ccccc1 | 103% (inactive) |
| Cc1cccc(NS(=O)(=O)c2ccc(C(=O)NCC(C)(C)N3CCOCC3)cc2)c1C | 103% (inactive) |
| O=C(Nc1ccc(Br)cn1)c1ccc([N+](=O)[O-])o1 | 105% (inactive) |
| COc1ccc(O[C@H]2C=C[C@@H](c3ccccc3)O[C@@H]2CO/N=C/C[C@@H]2C=C[C@H](OC(C)=O)[C@@H](COC(C)=O)O2)cc1 | 111% (inactive) |
| CCCc1[nH]nc2c1C(c1ccc(Br)s1)C(C#N)=C(N)O2 (stereo unspecified) | 152% (active) |
| O=C(Nc1cccnc1Cl)c1cc(-c2cccc(Cl)c2)on1 | 98.9% (inactive) |
| CCc1ccc(C2C(C#N)=C(N)Oc3n[nH]c(CC(=O)OC)c32)cc1 (stereo unspecified) | 99.1% (inactive) |
| O=C(COC(=O)c1ccccc1Br)Nc1nnc(-c2ccccc2)o1 | 115% (inactive) |
| COc1ccc(C(=O)NC(=S)NNC(=O)c2c(-c3ccccc3)noc2C)cc1 | 102% (inactive) |
| CCN(CC)c1ccc(S(=O)(=O)N2CCCCC2)cc1NC(=O)C1=COCCO1 | 99.6% (inactive) |
| S=C(NCc1ccco1)NCc1ccccc1Cl | 85.2% (inactive) |
| O=C(C1CCCO1)N1CCN(C(=S)Nc2cccc(Cl)c2)CC1 (stereo unspecified) | 95.7% (inactive) |
| CCC(=O)N1CCC(C(N)=O)(N2CCCCC2)CC1 | 95.6% (inactive) |
| COc1ccc2c(c1)O/C(=C\c1ccccc1O)C2=O | 108% (inactive) |
| N/C(=N\OC(=O)CCC1CCCCC1)c1ccccn1 | 92.5% (inactive) |
| Cc1[nH][nH]c(=O)c1C(c1ccc(-c2ccc(Cl)cc2)o1)c1c(C)[nH][nH]c1=O | 184% (active) |
| Cc1ccc(CS(=O)Cc2ccc(C(=O)N3CCOCC3)o2)cc1 (stereo unspecified) | 103% (inactive) |

| Structure (SMILES) | GFP response vs DMSO |
| --- | --- |
| C/C(N)=C(\C#N)C(=O)NCCc1ccccn1 | 87.1% (inactive) |
| COc1cccc(CCNC(=O)COc2cccc3c2OC(C)(C)C3)c1 | 113% (inactive) |
| Nc1cc(N)nc(SCc2cccc(F)c2)n1 | 97.2% (inactive) |
| O=C(c1ccccc1)c1ccc(C(=O)N2CCN(c3ccccc3)CC2)cc1 | 78.1% (inactive) |
| CCC(C)Sc1nnc(-c2c[nH]c3ccccc23)n1CCOC (stereo unspecified) | 90.4% (inactive) |
| Cc1cccc(Nc2nc3c(S(=O)(=O)c4ccccc4)nnn3c3ccccc23)c1C | 783% [may fluoresce green] (active) |
| Cc1ccnc(NC(=O)CCNS(=O)(=O)c2ccc(C)c(C)c2)c1 | 81.8% (inactive) |
| CC1=C/C(=N\OS(=O)(=O)c2ccccc2)C=CC1=O | 257% (active) |
| Cc1nnsc1C(=O)N/N=C/c1ccccc1Cl | 106% (inactive) |
| Cc1ccc(C(=O)CSc2ccccc2C(=O)O)cc1 | 104% (inactive) |
| CC(=O)Nc1ccc(S(=O)(=O)Nc2ccc(N3CCCCC3)cc2)cc1 | 105% (inactive) |
| C/C(=N\NS(=O)(=O)c1ccc(Cl)cc1)c1ccc(NC(=O)c2ccco2)cc1 | 94.4% (inactive) |
| O=C(CC1SC(=Nc2ccccc2F)N(CCN2CCOCC2)C1=O)Nc1ccc(F)cc1F (stereo unspecified) | 126% (inactive) |
| Cc1ccc(-n2cnc3ncnc(-c4ccccc4)c32)cc1 | 102% (inactive) |
| COC(=O)Cn1cc(/C=C/[N+](=O)[O-])c2ccccc21 | 164% (active) |
| COc1cc(F)c(C2=CC(=O)CC(C)(C)C2)cc1F | 118% (inactive) |
| CCCC(=O)Nc1ncnc2c1ncn2[C@@H]1O[C@@H]2OP(=O)(O)OC[C@H]2[C@H]1OC(=O)CCC | 103% (inactive) |
| COc1cccc(C(=O)c2cc3ccc(O)cc3oc2=O)c1 | 121% (inactive) |
| COC(=O)c1cn(CC(=O)NCc2cccs2)c2ccccc12 | 95% (inactive) |
| Cc1ccc(C(=O)NCC(=O)NC2CC2)cc1 | 97.3% (inactive) |
| O=C(NC1CCCCC1)c1ccc(-c2ccc(Cl)cc2)o1 | 118% (inactive) |
| O=C(Nc1ccccc1)c1nnsc1S(=O)(=O)c1ccc(Cl)cc1 | 187% (active) |
| Cc1ccc(OCC(=O)NCCCNC(=O)c2ccco2)cc1C | 90% (inactive) |
| CC(C(=O)Nc1ccccc1-c1ccccc1)N1CCOCC1 (stereo unspecified) | 100% (inactive) |

| Structure (SMILES) | GFP response vs DMSO |
| --- | --- |
| Oc1c(Cl)cc(Cl)c(Cl)c1Cc1c(O)c(Cl)cc(Cl)c1Cl | 174% (active) |
| COc1cccc(CCNC(=O)c2cccc(NC(=O)C3=C(C)OCCS3)c2)c1 | 93.6% (inactive) |
| CC1C=CCC2C(=O)N(c3cccc(C(=O)N4CCCCCC4)c3)C(=O)C12 (stereo unspecified) | 97.9% (inactive) |
| Cc1ccc2nc(SC(C)C(=O)NCc3ccco3)[nH]c2c1 (stereo unspecified) | 111% (inactive) |
| Oc1ccc2ccccc2c1N=Nc1nccs1 | 165% (active) |
| O=C(Nc1cccc(Cl)c1Cl)c1ccccc1NC(=O)C1CC=CCC1C(=O)O (stereo unspecified) | 67.7% (inactive) |
| CCN(c1ccccc1)S(=O)(=O)c1cc2c(cc1C)n(C)c(=O)c(=O)n2C | 99.4% (inactive) |
| COc1ccc(C)cc1N(CC(=O)NC(C)c1ccccc1)S(C)(=O)=O (stereo unspecified) | 80.6% (inactive) |
| Oc1c(CN2CCCC2)cc(COCc2ccccc2)c2cccnc12 | 105% (inactive) |
| COC(=O)c1cc(S(=O)(=O)NC2CCN(Cc3ccccc3)CC2)cn1C | 95.7% (inactive) |
| CC(CCc1ccc(O)cc1)NCc1ccc(Cl)cc1Cl (stereo unspecified) | 99.7% (inactive) |
| O=C(Nc1cccnc1)c1ccc(Cl)c([N+](=O)[O-])c1 | 119% (inactive) |
| Oc1c(CN2CCN(c3ccc(F)cc3)CC2)cc(Cl)c2cccnc12 | 203% (active) |
| CN(C)S(=O)(=O)c1cc(C(=O)Nc2ccn(C)n2)c(Cl)cc1Cl | 6410% [may fluoresce green] (active) |
| O=C1Oc2ccccc2C(=O)/C1=C/c1ccccc1O | 208% (active) |
| FC(F)(F)c1cnc(Oc2ccccc2-c2nnc(-c3ccc(Cl)cc3)o2)c(Cl)c1 | 96.3% (inactive) |
| O=c1[nH]c(CSc2ccccc2)nc2c1oc1ccccc12 | 107% (inactive) |
| O=C(O)Cc1csc(-c2cccc(Oc3ccccc3)c2)n1 | 110% (inactive) and 152% (active) |
| C[C@H]1CC[C@]2(O[C@@H](CCO)C[C@@H](O)[C@@H]2O)O1 | 105% (inactive) |
| CCCc1ccc(OCCNC(=O)c2ccco2)cc1 | 83.5% (inactive) |
| C[C@@H](CN1CCC[C@H]1CN1C(N)=NC[C@@H]1Cc1ccccc1)N1C[C@@H](Cc2ccccc2)N(CCCC2CCCC2)C1=N | 96.6% (inactive) |
| COc1cc(C(=S)N2CCOCC2)cc(OC)c1OC(=O)c1ccc([N+](=O)[O-])cc1[N+](=O)[O-] | 91.2% (inactive) |
| CC1=NNC(=O)C1Cc1c(Cl)cccc1Cl (stereo unspecified) | 98.6% (inactive) |
| CC(C)(C)Nc1nc(-c2ccccn2)nc2ccccc12 | 90.7% (inactive) |
